tested on: PPARg DBDmut IVT, anti-PPARg (DBD mutation: PPARg1 K132A/R137A, NR concentration 270 nM); experiment: PBM binding z-score (relative to random genomic background probes); higher = stronger binding; sequences stand for … in GC…GCGATTGACAGCGTAGAATGAAGG
How it was run: (§1)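 For binding z-scores, the reference was random background probes on custom Agilent 4×180K protein-binding microarrays. These arrays were incubated 1 h with ligand-free nuclear receptor dimers in PBS pH 7.4, 2% milk, 0.02% Triton X-100, 1 mM DTT, 0.2 mg/mL BSA and 0.4 mg/ml salmon testes DNA. Fluorescence was scanned after antibody detection of each partner (one per run) and regression-normalized.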

Sequence	PBM binding z-score
CATACAGGTTCAGCTAGGCCAGAGTAGGGACGGC	0.0145
TCGAGTAGGTTAGTCGGTGCATTCAGCCAACATA	-0.55
CAACCTAGGTCACAGAGGTCAAAGTCCGTGCGTA	-0.0572
ATACCAAGGTGATGGTGAGGTCGTTGATACTAAC	0.597
ATCTCTAGGTAACCAACTTCAGTGAATGCCGAAC	1.39
CGGCAAAGTTCAAGGTAACGTAACAGAAAGCAGC	-0.284
CCTGCTTGGTCAATGGTCAGCTAAAGCAGCTCGC	-0.884
CGTCCAAGGTCAGAGAGATCAGTGAATGCCGAGT	-0.28
ACAGGCAGGTGAGTGAAGGTAACTCAGCTGGACG	-0.655
TCTAGCGGGCCAGAGGGTCACTCAAGAGGTACGG	-1.59
TCTATTAGCTGAAGGGCAACCGACGAGTCCGTTT	0.466
TCTTGTAGATCAATAGACGTTAAGAAAGTGCGCT	1.4
CCTACTGGGCCACAAAAGGTCATTGATTCAGTGA	0.121
TAGCCTAGGGCAGATCGGGCCAGTATACGCTATA	-1.38
CCTTACGGGTCAAGGTTACAGCACGGGTGGTACG	-0.0526
CTTACTGGGCCAAAAAGGTCATTGATGCCGATAA	1.61
CATACAAGGTCAGCTAGGCCAGAGTAGGGACGGC	1.12
CCGGCTGGGGCAAGGTTACCATAACGCACAGCCA	-1.85
GCAGACAGGTGAAGCGCAGGTAACTCAGGGTGGC	-1.21
AGTCAAAGTTCACTAGGTAAAGTAAGATTCAGCT	1.74

Sequence	PBM binding z-score
CGTCCAAGGTCAAGGTCAGGGAAAGAGACTCGAA	-0.224
CAAACTAGGTCACCGGAATGTCAAAGTCCGCATG	2.79
TGAATGAGGTTAAAGATAAGGGAACGTGGCGTCG	0.597
ATCGAAAGGTCGTCAGGTGAGTATACAGAAAGGC	1.05
TCTATTAGTTGAAGGGCATCCGACGAGTCCGTTT	0.308
CGTAAAAGTTCAAGGTAACGTAACAGAAAGCAGC	1.28
TCAGAGAGGTGAAGGTAACTCAGGTACGCAGTCG	-0.235
ATCTCTAGGTAAAGTGCAGTGAAAGATCGATAGA	0.336
ATCTCTAGGTAAAAGGTCAGTGAATCCCGAGGAT	2.13
TGAATGAGGTTATAGGATCAGGGAACGTTGCAAA	-0.0124
TGAATGAGGTTAGAGATCAGGGAACGTGGCGTCG	0.367
CGTCCATGGTCAGAGAGGTCAGTGAATGCCGAGT	-0.643
TCTGCTAGTTCAACGATGGTCAGCTAATCTGCTA	-0.339
GATACAGGATCAAGGCCAGAGTACGCGTATTGAT	0.288
CATACTGGGCCATTCAGAGGTCATTGATCATATG	0.509
ATCTCTAGGTAAACTTCAGTGAAAGATCGATAGA	1.2
TCGAGTAGGTTAGTCGGGGAATTCAGCCAACATA	-0.828
CTACCAAGTTGAACAAGGTCGTTGATTACTATTC	0.704
GCTGCTAGGTCAGGTTGGACAGCTAACGGGTACG	-0.812
AATACAGGGTCACCGTAGGCCAGAGTACGCACAG	0.332

tested on: PPARg homodimer (NR concentration 180 nM); experiment: as above
How it was run: as §1

Sequence	PBM binding z-score
CATACAGGTTCAGCTAGGCCAGAGTAGGGACGGC	0.268
TCGAGTAGGTTAGTCGGTGCATTCAGCCAACATA	0.152
CAACCTAGGTCACAGAGGTCAAAGTCCGTGCGTA	6.18
ATACCAAGGTGATGGTGAGGTCGTTGATACTAAC	1.2
ATCTCTAGGTAACCAACTTCAGTGAATGCCGAAC	0.412
CGGCAAAGTTCAAGGTAACGTAACAGAAAGCAGC	2.12
CCTGCTTGGTCAATGGTCAGCTAAAGCAGCTCGC	0.138
CGTCCAAGGTCAGAGAGATCAGTGAATGCCGAGT	1.89
ACAGGCAGGTGAGTGAAGGTAACTCAGCTGGACG	-0.302
TCTAGCGGGCCAGAGGGTCACTCAAGAGGTACGG	-0.0821
TCTATTAGCTGAAGGGCAACCGACGAGTCCGTTT	-0.169
TCTTGTAGATCAATAGACGTTAAGAAAGTGCGCT	-0.0841
CCTACTGGGCCACAAAAGGTCATTGATTCAGTGA	2.8
TAGCCTAGGGCAGATCGGGCCAGTATACGCTATA	-0.781
CCTTACGGGTCAAGGTTACAGCACGGGTGGTACG	1.7
CTTACTGGGCCAAAAAGGTCATTGATGCCGATAA	4.12
CATACAAGGTCAGCTAGGCCAGAGTAGGGACGGC	2.33
CCGGCTGGGGCAAGGTTACCATAACGCACAGCCA	0.0716
GCAGACAGGTGAAGCGCAGGTAACTCAGGGTGGC	-0.277
AGTCAAAGTTCACTAGGTAAAGTAAGATTCAGCT	2.43

Sequence	PBM binding z-score
CGTCCAAGGTCAAGGTCAGGGAAAGAGACTCGAA	4.18
CAAACTAGGTCACCGGAATGTCAAAGTCCGCATG	2.69
TGAATGAGGTTAAAGATAAGGGAACGTGGCGTCG	0.427
ATCGAAAGGTCGTCAGGTGAGTATACAGAAAGGC	2.13
TCTATTAGTTGAAGGGCATCCGACGAGTCCGTTT	1.24
CGTAAAAGTTCAAGGTAACGTAACAGAAAGCAGC	2.19
TCAGAGAGGTGAAGGTAACTCAGGTACGCAGTCG	0.67
ATCTCTAGGTAAAGTGCAGTGAAAGATCGATAGA	0.363
ATCTCTAGGTAAAAGGTCAGTGAATCCCGAGGAT	2.81
TGAATGAGGTTATAGGATCAGGGAACGTTGCAAA	0.65
TGAATGAGGTTAGAGATCAGGGAACGTGGCGTCG	0.476
CGTCCATGGTCAGAGAGGTCAGTGAATGCCGAGT	1.93
TCTGCTAGTTCAACGATGGTCAGCTAATCTGCTA	-1.27
GATACAGGATCAAGGCCAGAGTACGCGTATTGAT	-0.0406
CATACTGGGCCATTCAGAGGTCATTGATCATATG	2.57
ATCTCTAGGTAAACTTCAGTGAAAGATCGATAGA	0.999
TCGAGTAGGTTAGTCGGGGAATTCAGCCAACATA	-0.2
CTACCAAGTTGAACAAGGTCGTTGATTACTATTC	1.45
GCTGCTAGGTCAGGTTGGACAGCTAACGGGTACG	0.345
AATACAGGGTCACCGTAGGCCAGAGTACGCACAG	2.04

From the supplement of paper PMC6555819
